# Experiments:
# Assay in all cases: DAPPL (digital affinity profiling via proximity ligation, sequencing); 10 mM Tris-HCl pH 7.5, 50 mM NaCl, 1 mM DTT, 4% glycerol, room temperature, 30 min; GST-TFs on glutathione beads, 16-mer random dsDNA library, 0.1% formaldehyde crosslink after washing; high values mean tight binding
# [1] = biological target: T1, FEV (Homo sapiens, UniProt Q99581 1-238); conditions: protein: recombinant; tags: N-terminal GST; dsDNA, one strand shown
# T1 sequence: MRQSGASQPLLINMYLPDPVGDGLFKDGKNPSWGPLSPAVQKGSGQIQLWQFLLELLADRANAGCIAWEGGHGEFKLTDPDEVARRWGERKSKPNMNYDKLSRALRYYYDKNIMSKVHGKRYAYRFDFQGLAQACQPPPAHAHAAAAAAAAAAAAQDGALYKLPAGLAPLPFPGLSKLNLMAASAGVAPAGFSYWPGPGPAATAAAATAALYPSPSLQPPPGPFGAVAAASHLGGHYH
# Procedure, shortened: (§1)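 GST fusions of human transcription factors were expressed in yeast and captured with glutathione beads. Once given DNA barcodes and pooled alongside a tag-only sample, they were incubated for 30 min at room temperature with 200 nmole of a random double-stranded 16-mer DNA library in Tris/NaCl/DTT/glycerol buffer, then washed, crosslinked (0.1% formaldehyde), proximity-ligated, PCR-amplified and sequenced on an Illumina NextSeq500. The binding signal of each hexamer is its read frequency for a factor divided by its frequency for the tag-only sample.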
# [2] = biological target: ETV5 (Homo sapiens, UniProt P41161 1-510); conditions: protein: recombinant; tags: N-terminal GST; dsDNA, one strand shown
# ETV5, sequence (P41161 whole entry): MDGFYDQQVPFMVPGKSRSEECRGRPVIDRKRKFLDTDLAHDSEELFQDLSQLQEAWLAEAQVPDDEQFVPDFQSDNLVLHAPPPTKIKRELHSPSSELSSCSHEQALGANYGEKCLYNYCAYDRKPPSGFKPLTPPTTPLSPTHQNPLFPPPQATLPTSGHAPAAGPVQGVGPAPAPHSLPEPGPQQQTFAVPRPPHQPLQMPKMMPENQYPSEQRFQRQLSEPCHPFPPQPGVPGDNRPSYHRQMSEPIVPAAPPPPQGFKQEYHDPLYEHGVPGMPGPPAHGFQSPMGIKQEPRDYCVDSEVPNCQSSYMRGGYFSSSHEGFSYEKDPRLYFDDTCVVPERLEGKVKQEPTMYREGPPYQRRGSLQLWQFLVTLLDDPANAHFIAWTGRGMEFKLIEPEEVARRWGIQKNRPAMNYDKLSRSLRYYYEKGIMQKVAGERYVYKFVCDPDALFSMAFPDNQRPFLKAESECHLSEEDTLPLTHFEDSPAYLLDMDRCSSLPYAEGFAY
# Procedure, shortened: as §1
# [3] = biological target: HSF1 (Homo sapiens, UniProt Q00613 1-529); conditions: protein: recombinant; tags: N-terminal GST; chain copies: 3; dsDNA, one strand shown
# HSF1, sequence (Q00613 whole entry): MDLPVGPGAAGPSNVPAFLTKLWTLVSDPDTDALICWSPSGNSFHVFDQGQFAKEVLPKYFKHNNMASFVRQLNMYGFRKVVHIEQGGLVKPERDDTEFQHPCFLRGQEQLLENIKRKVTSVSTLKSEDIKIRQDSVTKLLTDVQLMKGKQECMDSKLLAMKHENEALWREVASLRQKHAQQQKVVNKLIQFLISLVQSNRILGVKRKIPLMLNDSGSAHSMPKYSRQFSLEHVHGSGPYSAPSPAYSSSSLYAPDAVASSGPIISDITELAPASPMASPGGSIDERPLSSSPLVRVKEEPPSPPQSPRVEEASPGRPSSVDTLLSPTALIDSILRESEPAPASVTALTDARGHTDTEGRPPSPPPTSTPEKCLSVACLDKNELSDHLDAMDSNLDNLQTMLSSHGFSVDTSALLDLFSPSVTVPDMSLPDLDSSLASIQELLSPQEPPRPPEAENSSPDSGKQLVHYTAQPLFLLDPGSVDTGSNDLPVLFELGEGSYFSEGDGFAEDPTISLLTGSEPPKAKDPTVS
# Procedure, shortened: as §1
# [4] = biological target: T2, SPIC (Homo sapiens, UniProt Q8N5J4 1-248); conditions: protein: recombinant; tags: N-terminal GST; dsDNA, one strand shown
# T2 sequence: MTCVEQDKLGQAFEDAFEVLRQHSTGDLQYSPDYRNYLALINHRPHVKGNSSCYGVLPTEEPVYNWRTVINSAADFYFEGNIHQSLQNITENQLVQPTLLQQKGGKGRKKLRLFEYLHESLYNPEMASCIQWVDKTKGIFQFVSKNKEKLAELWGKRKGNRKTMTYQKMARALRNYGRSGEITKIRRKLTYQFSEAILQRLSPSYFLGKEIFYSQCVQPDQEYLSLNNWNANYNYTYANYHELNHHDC
# Procedure, shortened: as §1
# [5] = biological target: ELF4 (Homo sapiens, UniProt Q99607 1-663); conditions: protein: recombinant; tags: N-terminal GST; dsDNA, one strand shown
# ELF4, sequence (Q99607 whole entry): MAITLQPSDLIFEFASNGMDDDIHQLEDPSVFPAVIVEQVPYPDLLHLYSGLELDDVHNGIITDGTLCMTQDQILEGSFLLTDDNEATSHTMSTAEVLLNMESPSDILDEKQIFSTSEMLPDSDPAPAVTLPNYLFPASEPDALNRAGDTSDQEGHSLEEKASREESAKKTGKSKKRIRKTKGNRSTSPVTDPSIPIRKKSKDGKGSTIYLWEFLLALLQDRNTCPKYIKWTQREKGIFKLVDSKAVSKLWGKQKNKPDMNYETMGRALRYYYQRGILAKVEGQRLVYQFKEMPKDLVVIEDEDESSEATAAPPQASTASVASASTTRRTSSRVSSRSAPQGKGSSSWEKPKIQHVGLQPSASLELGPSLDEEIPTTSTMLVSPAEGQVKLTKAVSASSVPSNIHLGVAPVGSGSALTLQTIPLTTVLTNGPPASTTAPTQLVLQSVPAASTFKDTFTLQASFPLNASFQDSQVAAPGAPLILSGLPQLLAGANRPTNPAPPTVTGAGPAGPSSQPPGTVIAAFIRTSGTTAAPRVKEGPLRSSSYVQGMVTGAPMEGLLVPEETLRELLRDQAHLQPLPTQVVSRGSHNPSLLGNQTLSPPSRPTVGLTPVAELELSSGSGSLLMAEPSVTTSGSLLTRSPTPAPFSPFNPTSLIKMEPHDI
# Procedure, shortened: as §1
# [6] = biological target: T3, ELK4 (Homo sapiens, UniProt P28324-2 1-405); conditions: protein: recombinant; tags: N-terminal GST; dsDNA, one strand shown
# T3 sequence: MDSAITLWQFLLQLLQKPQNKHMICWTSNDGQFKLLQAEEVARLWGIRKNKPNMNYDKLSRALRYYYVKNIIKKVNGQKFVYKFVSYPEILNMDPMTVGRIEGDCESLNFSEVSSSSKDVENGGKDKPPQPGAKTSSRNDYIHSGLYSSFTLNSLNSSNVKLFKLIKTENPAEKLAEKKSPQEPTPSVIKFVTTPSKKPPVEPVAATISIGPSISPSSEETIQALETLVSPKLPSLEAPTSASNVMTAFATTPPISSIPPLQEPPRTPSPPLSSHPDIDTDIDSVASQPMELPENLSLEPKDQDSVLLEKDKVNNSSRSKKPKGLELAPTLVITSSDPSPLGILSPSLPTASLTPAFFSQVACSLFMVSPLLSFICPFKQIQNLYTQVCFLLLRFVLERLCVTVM
# Procedure, shortened: as §1
# [7] = biological target: T4, ETV2 (Homo sapiens, UniProt O00321 1-342); conditions: protein: recombinant; tags: N-terminal GST; dsDNA, one strand shown
# T4 sequence: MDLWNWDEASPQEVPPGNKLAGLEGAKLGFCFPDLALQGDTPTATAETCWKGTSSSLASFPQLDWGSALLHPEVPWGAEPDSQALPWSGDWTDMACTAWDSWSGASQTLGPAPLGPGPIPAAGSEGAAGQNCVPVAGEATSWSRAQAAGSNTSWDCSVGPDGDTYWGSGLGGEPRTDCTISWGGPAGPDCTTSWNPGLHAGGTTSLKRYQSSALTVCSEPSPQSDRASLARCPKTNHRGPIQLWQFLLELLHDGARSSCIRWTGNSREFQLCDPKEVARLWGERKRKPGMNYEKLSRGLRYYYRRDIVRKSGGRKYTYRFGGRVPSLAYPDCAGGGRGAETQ
# Procedure, shortened: as §1
# [8] = biological target: T5, ELF3 (Homo sapiens, UniProt P78545 1-371); conditions: protein: recombinant; tags: N-terminal GST; dsDNA, one strand shown
# T5 sequence: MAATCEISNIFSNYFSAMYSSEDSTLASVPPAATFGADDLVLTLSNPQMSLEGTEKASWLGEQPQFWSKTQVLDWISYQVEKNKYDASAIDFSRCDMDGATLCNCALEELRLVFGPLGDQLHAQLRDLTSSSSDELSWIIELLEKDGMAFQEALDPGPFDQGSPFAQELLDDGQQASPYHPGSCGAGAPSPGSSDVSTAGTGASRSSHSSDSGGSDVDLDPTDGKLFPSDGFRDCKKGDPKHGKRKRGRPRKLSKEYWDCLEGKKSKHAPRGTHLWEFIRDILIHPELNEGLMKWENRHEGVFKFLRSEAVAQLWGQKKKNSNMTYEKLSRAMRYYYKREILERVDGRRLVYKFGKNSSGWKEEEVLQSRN
# Procedure, shortened: as §1
# [9] = biological target: CRX (Homo sapiens, UniProt O43186 1-299); conditions: protein: recombinant; tags: N-terminal GST; dsDNA, one strand shown
# CRX, sequence (O43186 whole entry): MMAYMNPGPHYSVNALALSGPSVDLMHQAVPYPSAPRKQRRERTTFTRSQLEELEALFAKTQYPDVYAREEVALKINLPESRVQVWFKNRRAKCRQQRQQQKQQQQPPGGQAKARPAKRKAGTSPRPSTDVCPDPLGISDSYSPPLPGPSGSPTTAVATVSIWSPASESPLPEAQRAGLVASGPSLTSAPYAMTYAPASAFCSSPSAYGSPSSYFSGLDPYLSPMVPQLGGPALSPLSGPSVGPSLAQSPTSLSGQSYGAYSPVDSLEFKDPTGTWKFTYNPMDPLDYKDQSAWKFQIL
# Procedure, shortened: as §1
# [10] = biological target: ETV1 (Homo sapiens, UniProt P50549 1-477); conditions: protein: recombinant; tags: N-terminal GST; dsDNA, one strand shown
# ETV1, sequence (P50549 whole entry): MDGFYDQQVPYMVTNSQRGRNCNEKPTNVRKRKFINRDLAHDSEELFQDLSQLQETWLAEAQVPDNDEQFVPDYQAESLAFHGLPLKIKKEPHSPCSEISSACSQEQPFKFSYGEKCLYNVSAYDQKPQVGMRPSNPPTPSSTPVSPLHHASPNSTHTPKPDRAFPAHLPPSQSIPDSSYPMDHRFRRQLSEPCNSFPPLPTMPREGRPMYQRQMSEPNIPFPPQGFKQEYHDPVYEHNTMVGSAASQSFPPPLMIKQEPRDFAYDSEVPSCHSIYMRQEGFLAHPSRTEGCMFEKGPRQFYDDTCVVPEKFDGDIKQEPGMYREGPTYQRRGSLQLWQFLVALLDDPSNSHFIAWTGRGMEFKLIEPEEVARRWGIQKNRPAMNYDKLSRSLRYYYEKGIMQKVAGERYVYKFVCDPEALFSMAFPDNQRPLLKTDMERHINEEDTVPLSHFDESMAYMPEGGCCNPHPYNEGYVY
# Procedure, shortened: as §1
# [11] = biological target: T6, ERF (Homo sapiens, UniProt P50548 1-548); conditions: protein: recombinant; tags: N-terminal GST; dsDNA, one strand shown
# T6 sequence: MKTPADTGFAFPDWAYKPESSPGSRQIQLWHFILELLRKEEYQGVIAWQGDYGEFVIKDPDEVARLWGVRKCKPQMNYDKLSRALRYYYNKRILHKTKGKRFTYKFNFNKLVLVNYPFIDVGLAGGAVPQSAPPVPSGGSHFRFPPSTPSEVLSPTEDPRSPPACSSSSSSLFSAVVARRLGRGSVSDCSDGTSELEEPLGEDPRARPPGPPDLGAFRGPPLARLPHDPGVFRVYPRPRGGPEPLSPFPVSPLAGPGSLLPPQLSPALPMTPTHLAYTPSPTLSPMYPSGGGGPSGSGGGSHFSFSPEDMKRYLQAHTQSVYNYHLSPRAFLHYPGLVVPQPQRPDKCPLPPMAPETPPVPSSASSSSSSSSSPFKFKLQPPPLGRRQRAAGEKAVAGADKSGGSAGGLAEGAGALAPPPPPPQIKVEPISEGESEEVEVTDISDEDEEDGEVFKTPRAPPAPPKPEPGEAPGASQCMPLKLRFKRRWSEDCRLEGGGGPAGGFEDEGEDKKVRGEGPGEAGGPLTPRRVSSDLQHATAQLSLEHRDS
# Procedure, shortened: as §1
# [12] = biological target: T7, ETV3L (Homo sapiens, UniProt Q6ZN32 1-361); conditions: protein: recombinant; tags: N-terminal GST; dsDNA, one strand shown
# T7 sequence: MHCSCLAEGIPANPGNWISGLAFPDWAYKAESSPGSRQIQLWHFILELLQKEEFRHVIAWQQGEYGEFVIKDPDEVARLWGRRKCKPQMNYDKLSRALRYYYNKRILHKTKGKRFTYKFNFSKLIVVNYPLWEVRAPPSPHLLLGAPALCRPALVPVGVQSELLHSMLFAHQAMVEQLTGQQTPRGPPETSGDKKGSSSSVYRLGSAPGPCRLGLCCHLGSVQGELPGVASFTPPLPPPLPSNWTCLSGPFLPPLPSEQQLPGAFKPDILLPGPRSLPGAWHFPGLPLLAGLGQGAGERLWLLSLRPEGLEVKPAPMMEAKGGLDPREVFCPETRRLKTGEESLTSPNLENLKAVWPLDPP
# Procedure, shortened: as §1
# [13] = biological target: T8, ETS2 (Homo sapiens, UniProt P15036 1-469); conditions: protein: recombinant; tags: N-terminal GST; dsDNA, one strand shown
# T8 sequence: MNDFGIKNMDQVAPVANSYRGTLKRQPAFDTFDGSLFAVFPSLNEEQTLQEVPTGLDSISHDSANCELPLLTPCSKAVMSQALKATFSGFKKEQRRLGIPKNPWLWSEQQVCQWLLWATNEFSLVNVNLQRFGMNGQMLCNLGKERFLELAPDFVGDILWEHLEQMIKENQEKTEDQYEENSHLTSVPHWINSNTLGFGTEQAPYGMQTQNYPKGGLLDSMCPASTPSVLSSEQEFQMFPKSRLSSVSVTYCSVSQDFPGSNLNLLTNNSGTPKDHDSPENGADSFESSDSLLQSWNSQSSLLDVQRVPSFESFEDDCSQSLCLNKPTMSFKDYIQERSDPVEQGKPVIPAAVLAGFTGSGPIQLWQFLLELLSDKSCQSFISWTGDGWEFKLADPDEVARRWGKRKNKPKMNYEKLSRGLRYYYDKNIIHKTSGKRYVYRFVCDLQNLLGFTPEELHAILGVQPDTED
# Procedure, shortened: as §1
# [14] = biological target: T9, SPDEF (Homo sapiens, UniProt O95238 1-335); conditions: protein: recombinant; tags: N-terminal GST; dsDNA, one strand shown
# T9 sequence: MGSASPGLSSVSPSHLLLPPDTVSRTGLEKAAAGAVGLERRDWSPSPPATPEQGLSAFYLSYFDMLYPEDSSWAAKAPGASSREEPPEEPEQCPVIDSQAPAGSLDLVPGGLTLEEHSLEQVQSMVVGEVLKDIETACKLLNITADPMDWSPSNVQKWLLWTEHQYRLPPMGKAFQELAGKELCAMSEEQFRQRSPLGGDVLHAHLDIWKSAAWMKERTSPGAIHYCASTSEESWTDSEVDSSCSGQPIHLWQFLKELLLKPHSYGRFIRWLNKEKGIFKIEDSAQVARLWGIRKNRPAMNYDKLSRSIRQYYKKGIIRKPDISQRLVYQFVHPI
# Procedure, shortened: as §1
# [15] = biological target: T10, ETV7 (Homo sapiens, UniProt Q9Y603 1-341); conditions: protein: recombinant; tags: N-terminal GST; dsDNA, one strand shown
# T10 sequence: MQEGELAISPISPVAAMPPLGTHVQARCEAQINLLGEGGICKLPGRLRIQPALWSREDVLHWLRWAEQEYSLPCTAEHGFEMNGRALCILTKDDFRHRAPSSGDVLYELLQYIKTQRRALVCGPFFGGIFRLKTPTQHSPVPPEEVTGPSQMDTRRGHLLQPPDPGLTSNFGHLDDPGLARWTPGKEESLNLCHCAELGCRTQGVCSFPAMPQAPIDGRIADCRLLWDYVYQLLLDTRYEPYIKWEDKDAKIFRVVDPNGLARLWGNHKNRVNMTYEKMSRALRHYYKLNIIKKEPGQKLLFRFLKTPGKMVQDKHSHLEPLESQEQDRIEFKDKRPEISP
# Procedure, shortened: as §1
# [16] = biological target: T11, ELF5 (Homo sapiens, UniProt Q9UKW6-2 1-255); conditions: protein: recombinant; tags: N-terminal GST; dsDNA, one strand shown
# T11 sequence: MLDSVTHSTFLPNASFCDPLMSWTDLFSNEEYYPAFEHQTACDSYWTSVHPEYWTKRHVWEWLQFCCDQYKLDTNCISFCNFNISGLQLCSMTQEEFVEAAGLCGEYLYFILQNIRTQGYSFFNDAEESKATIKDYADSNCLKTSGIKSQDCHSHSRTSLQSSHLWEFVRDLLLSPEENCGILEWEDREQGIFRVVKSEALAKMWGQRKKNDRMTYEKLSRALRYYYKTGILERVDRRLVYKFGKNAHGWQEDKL
# Procedure, shortened: as §1
# [17] = biological target: T12, ETV3 (Homo sapiens, UniProt P41162-2 1-143); conditions: protein: recombinant; tags: N-terminal GST; dsDNA, one strand shown
# T12 sequence: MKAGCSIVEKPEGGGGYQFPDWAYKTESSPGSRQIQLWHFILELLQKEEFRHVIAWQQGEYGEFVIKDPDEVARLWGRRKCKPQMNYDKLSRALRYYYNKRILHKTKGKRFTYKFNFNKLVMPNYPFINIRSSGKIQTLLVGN
# Procedure, shortened: as §1
# [18] = biological target: ETV6 (Homo sapiens, UniProt P41212 1-452); conditions: protein: recombinant; tags: N-terminal GST; dsDNA, one strand shown
# ETV6, sequence (P41212 whole entry): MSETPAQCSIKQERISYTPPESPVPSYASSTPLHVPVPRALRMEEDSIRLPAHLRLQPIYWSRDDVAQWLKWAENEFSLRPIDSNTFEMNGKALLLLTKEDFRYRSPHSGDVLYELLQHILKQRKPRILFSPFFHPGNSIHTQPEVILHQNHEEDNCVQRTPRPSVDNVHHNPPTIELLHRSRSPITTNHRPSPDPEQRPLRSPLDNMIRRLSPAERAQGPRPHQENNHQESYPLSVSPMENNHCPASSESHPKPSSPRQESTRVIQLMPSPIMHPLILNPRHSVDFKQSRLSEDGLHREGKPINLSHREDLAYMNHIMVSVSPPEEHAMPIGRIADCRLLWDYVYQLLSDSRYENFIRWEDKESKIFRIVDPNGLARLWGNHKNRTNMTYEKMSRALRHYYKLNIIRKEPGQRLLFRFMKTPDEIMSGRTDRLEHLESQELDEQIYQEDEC
# Procedure, shortened: as §1
sequence,measurement,setting,value
CTATGG,binding signal,[1],"1.15 fold enrichment (6-mer frequency, TF over GST control)"
same,binding signal,[2],"1.23 fold enrichment (6-mer frequency, TF over GST control)"
same,binding signal,[3],"1.17 fold enrichment (6-mer frequency, TF over GST control)"
same,binding signal,[4],"1.14 fold enrichment (6-mer frequency, TF over GST control)"
same,binding signal,[5],"1.15 fold enrichment (6-mer frequency, TF over GST control)"
same,binding signal,[6],"1.24 fold enrichment (6-mer frequency, TF over GST control)"
same,binding signal,[7],"1.28 fold enrichment (6-mer frequency, TF over GST control)"
same,binding signal,[8],"1.25 fold enrichment (6-mer frequency, TF over GST control)"
same,binding signal,[9],"1.11 fold enrichment (6-mer frequency, TF over GST control)"
same,binding signal,[10],"1.18 fold enrichment (6-mer frequency, TF over GST control)"
same,binding signal,[11],"1.11 fold enrichment (6-mer frequency, TF over GST control)"
same,binding signal,[12],"1.16 fold enrichment (6-mer frequency, TF over GST control)"
same,binding signal,[13],"1.16 fold enrichment (6-mer frequency, TF over GST control)"
same,binding signal,[14],"1.29 fold enrichment (6-mer frequency, TF over GST control)"
same,binding signal,[15],"1.39 fold enrichment (6-mer frequency, TF over GST control)"
same,binding signal,[16],"1.09 fold enrichment (6-mer frequency, TF over GST control)"
same,binding signal,[17],"1.29 fold enrichment (6-mer frequency, TF over GST control)"
same,binding signal,[18],"1.09 fold enrichment (6-mer frequency, TF over GST control)"
